PubChem BioAssay (NCATS)
Records with an inconclusive call do not appear. Active and inactive are the calls of the source. Calls follow the shape of the dose curve; as a rule, active = well fitted curve in the direction sought with a large enough effect; inconclusive = small, poorly fitted or top-dose-only effect, or another doubt; inactive = no such curve, though single readings can be large; an effect the other way counts as inactive or inconclusive.

Columns and labels:
[1] = Quantitative High-Throughput drug screen in 47 multiple myeloma cell lines against the NCATS MIPE library collection: Delta47_JCRB cell viability assay (AID 1918925; also: nearly all actives have a fitted effect of over 45% in size)
In short: (§1)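 Myeloma cell lines, 500 cells per well, exposed to MIPE 4.0 library compounds for 48 h at 37C, 5% CO2. Viability from ATP by CellTiter-Glo luminescence; normalised to DMSO (100%) and media-only (0%) wells.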

[2] = Quantitative High-Throughput drug screen in 47 multiple myeloma cell lines against the NCATS MIPE library collection: EJM_DSMZ cell viability assay (AID 1918926; also: nearly all actives have a fitted effect of over 30% in size)
In short: as §1

[3] = Quantitative High-Throughput drug screen in 47 multiple myeloma cell lines against the NCATS MIPE library collection: AMO1_DSMZ cell viability assay (AID 1918927; also: nearly all actives have a fitted effect of over 30% in size)
In short: as §1

[4] = Quantitative High-Throughput drug screen in 47 multiple myeloma cell lines against the NCATS MIPE library collection: ARD_JJKsccE7 cell viability assay (AID 1918929)
In short: as §1

[5] = Quantitative High-Throughput drug screen in 47 multiple myeloma cell lines against the NCATS MIPE library collection: Karpas620_DSMZ cell viability assay (AID 1918959); also: nearly all actives have a fitted effect of over 30% in size
In short: (§2)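 Inhibition of cell viability is measured here. Each line was plated at 500 cells per well, treated with MIPE 4.0 drugs, kept 48 hours at 37C, then assayed for ATP content by CellTiter-Glo luminescence.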

[6] = Quantitative High-Throughput drug screen in 47 multiple myeloma cell lines against the NCATS MIPE library collection: KMM1_JCRB cell viability assay (AID 1918960); also: nearly all actives have a fitted effect of over 30% in size
In short: (§3)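 Myeloma cells at 500 per well in 1536-well format treated with MIPE 4.0 library by pin transfer for 48 h at 37C, 5% CO2. Viability from ATP luminescence (CellTiter-Glo), normalized to DMSO (100%) and media-only (0%) wells.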

[7] = Quantitative High-Throughput drug screen in 47 multiple myeloma cell lines against the NCATS MIPE library collection: JIM3_ECACC cell viability assay (AID 1918963; also: nearly all actives have a fitted effect of over 35% in size)
In short: as §2

[8] = Quantitative High-Throughput drug screen in 47 multiple myeloma cell lines against the NCATS MIPE library collection: JIM1_ECACC cell viability assay (AID 1918964)
In short: as §1

[9] = Quantitative High-Throughput drug screen in 47 multiple myeloma cell lines against the NCATS MIPE library collection: INA6_PLB cell viability assay (AID 1918965; also: nearly all actives have a fitted effect of over 55% in size)
In short: (§4)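 qHTS of the MIPE 4.0 collection: 500 myeloma cells/well, 48 h drug exposure at 37C in 5% CO2, then CellTiter-Glo for 5 min at room temperature before luminescence reading.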

[10] = Quantitative High-Throughput drug screen in 47 multiple myeloma cell lines against the NCATS MIPE library collection: JJN3_DSMZ cell viability assay (AID 1918966; also: nearly all actives have a fitted effect of over 50% in size)
In short: as §1

[11] = Quantitative High-Throughput drug screen in 47 multiple myeloma cell lines against the NCATS MIPE library collection: Karpas25_ECACC cell viability assay (AID 1918968; also: nearly all actives have a fitted effect of over 35% in size)
In short: as §1

[12] = Quantitative High-Throughput drug screen in 47 multiple myeloma cell lines against the NCATS MIPE library collection: KMS27_JCRB cell viability assay (AID 1918970); settings: KMS27 myeloma cells, CellTiter-Glo ATP viability, 48 h; viability (% of DMSO): at 45.8 µM (top of the series); also: nearly all actives have a fitted effect of over 30% in size
In short: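 Each line is seeded at 500 cells per well and treated with library compounds for 48 hours under 37 °C, 5% CO2. CellTiter-Glo is then added for 5 min at room temperature before median relative luminescence is recorded.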

[13] = Quantitative High-Throughput drug screen in 47 multiple myeloma cell lines against the NCATS MIPE library collection: KMS12PE_JCRB cell viability assay (AID 1918972); also: nearly all actives have a fitted effect of over 30% in size
In short: as §4

[14] = Quantitative High-Throughput drug screen in 47 multiple myeloma cell lines against the NCATS MIPE library collection: KMS20_JCRB cell viability assay (AID 1918973); also: nearly all actives have a fitted effect of over 45% in size
In short: as §1

[15] = Quantitative High-Throughput drug screen in 47 multiple myeloma cell lines against the NCATS MIPE library collection: FR4_PLB cell viability assay (AID 1918924; also: nearly all actives have a fitted effect of over 35% in size)
In short: as §2

[16] = Quantitative High-Throughput drug screen in 47 multiple myeloma cell lines against the NCATS MIPE library collection: ARP1_JJKsccF8 cell viability assay (AID 1918928; also: nearly all actives have a fitted effect of over 40% in size)
In short: as §3

[17] = Quantitative High-Throughput drug screen in 47 multiple myeloma cell lines against the NCATS MIPE library collection: KHM11_PLB cell viability assay (AID 1918962); also: nearly all actives have a fitted effect of over 35% in size
In short: as §2

[18] = Quantitative High-Throughput drug screen in 47 multiple myeloma cell lines against the NCATS MIPE library collection: H1112_PLB cell viability assay (AID 1918967; also: nearly all actives have a fitted effect of over 30% in size)
In short: as §1

[19] = Quantitative High-Throughput drug screen in 47 multiple myeloma cell lines against the NCATS MIPE library collection: Karpas417_ECACC cell viability assay (AID 1918961); settings: Karpas417 myeloma viability, CellTiter-Glo ATP luminescence, 48 h; viability (% of DMSO): at 45.8 µM (top of the series)
In short: as §4

[20] = Quantitative High-Throughput drug screen in 47 multiple myeloma cell lines against the NCATS MIPE library collection: KMS12BM_JCRB cell viability assay (AID 1918971); also: nearly all actives have a fitted effect of over 35% in size
In short: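 Relative luminescence from CellTiter-Glo served as the viability signal, referenced to DMSO-treated (100%) and cell-free medium (0%) controls. Treatment lasted 48 hours at 37C with 500 cells per well.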

Measured: Potency
Potency is read from the fitted curve at half-maximal effect.

Oc1cc(O)cc(C=Cc2ccc(O)c(O)c2)c1
active: [1] 4.69 µM | [2] 20.9 µM | [3] 11.8 µM | [4] 9.35 µM | [5] 5.26 µM | [6] 13.2 µM | [7] 14.8 µM | [8] 16.6 µM | [9] 2.96 µM | [10] 16.6 µM | [11] 7.43 µM | [12] 18.7 µM | [13] 18.7 µM | [14] 2.96 µM

CO[C@H]1C=CO[C@@]2(C)Oc3c(C)c(O)c4c(O)c(c(C=NN5CCN(C)CC5)c(O)c4c3C2=O)NC(=O)C(C)=CC=C[C@H](C)[C@H](O)[C@@H](C)[C@@H](O)[C@@H](C)[C@H](OC(C)=O)[C@H]1C
inactive: [15] | [4] | [5] | [6] | [12]
active: [3] 5.98 µM | [10] 1.19 µM

CN(C)c1nc(Cc2ccc(NC(=O)c3ccc(C(F)(F)F)cc3)cc2)nc(N(C)C)c1CC(=O)O
active: [11] 10.5 µM
not listed: [10] | [14] | [15] | [19] | [20]
inactive: all other assays above

COc1cc2nc(-c3cc(F)ccc3O)nc(N[C@@H]3CNC[C@@H]3C(C)(C)O)c2cc1OC
active: [1] 2.64 µM | [2] 11.8 µM | [3] 6.62 µM | [16] 10.5 µM | [4] 6.62 µM | [5] 6.62 µM | [6] 4.18 µM | [19] 0.118 µM | [17] 0.0743 µM | [7] 7.43 µM | [8] 1.87 µM | [10] 11.8 µM | [11] 4.18 µM | [12] 5.9 µM | [20] 20.9 µM | [13] 8.33 µM

N=C1SC(=Cc2ccc(-c3ccc4c(c3)C(=O)NC4=O)o2)C(=O)N1c1ccc(Br)cc1
inactive: [1] | [3] | [5] | [8] | [12]
active: [2] 4.18 µM | [16] 3.32 µM | [10] 2.96 µM | [20] 4.18 µM

COc1cc(C=CC(=O)O)ccc1O
active: [19] 0.0042 µM
inactive: [1] | [2] | [3] | [4] | [5] | [6] | [17] | [10] | [12] | [13]

CN(C)CCCNC(=O)c1ccc(-c2cc(O)c3ncccc3c2)cc1
active: [15] 20.9 µM | [5] 20.9 µM | [6] 20.9 µM | [7] 23.5 µM | [10] 20.9 µM | [11] 18.7 µM | [20] 9.35 µM | [13] 20.9 µM

CCC(=O)NCC[C@@H]1CCc2ccc3c(c21)CCO3
active: [17] 13.2 µM | [7] 13.2 µM | [11] 13.2 µM
inactive: [1] | [2] | [3] | [4] | [5] | [6] | [12] | [13]

O=S(=O)(NCCNCC=Cc1ccc(Br)cc1)c1cccc2cnccc12
active: [1] 14.8 µM | [3] 16.6 µM | [16] 16.6 µM | [5] 20.9 µM | [6] 14.8 µM | [19] 1.32 µM | [17] 9.35 µM | [7] 16.6 µM | [8] 4.18 µM | [9] 7.43 µM | [10] 16.6 µM | [18] 14.8 µM | [11] 9.35 µM | [12] 13.2 µM | [13] 16.6 µM | [14] 11.8 µM

O=C(CCCN1CCN(c2ccc(F)cc2)CC1)NC1c2ccccc2CSc2ccccc21 (configuration not stated)
active: [1] 5.26 µM | [3] 6.62 µM | [16] 3.72 µM | [4] 3.32 µM | [5] 6.62 µM | [6] 4.69 µM | [19] 8.33 µM | [17] 4.18 µM | [18] 7.43 µM | [11] 3.32 µM | [12] 5.9 µM | [20] 11.8 µM | [13] 4.18 µM

CC(C)n1c(C=C[C@H](O)C[C@H](O)CC(=O)O)c(-c2ccc(F)cc2)c2ccccc21
active: [1] 18.7 µM | [3] 16.6 µM | [17] 14.8 µM | [7] 16.6 µM | [8] 7.43 µM | [11] 14.8 µM | [12] 3.72 µM | [13] 3.32 µM
inactive: [2] | [10]

CN1[C@H]2CC[C@H]1CC(OC(=O)c1c[nH]c3ccccc13)C2 (some centres not stated)
active: [1] 4.18 µM | [14] 14.8 µM
inactive: [2] | [3] | [5] | [6] | [7] | [8] | [9] | [12] | [20] | [13]
